Results taken from PubChem BioAssay (NCI).
The panel holds about 79,000 compounds, 15% with a hit somewhere; the sample as a whole holds those more often. Unmarked numbers belong to inactive results. Calls of active or inactive are those of the source. No stated cut-off is given here; in the data, active means growth inhibition above about 70%; inactive means the rest.

What was measured:
[1] = NCI Yeast Anticancer Drug Screen. Data for the rad50 strain (AID 155);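 further: 0% = growth of vehicle-only cultures of the same strain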; conditions: S. cerevisiae rad50 strain growth inhibition, stronger effect = higher value
Outline: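 DNA repair mutant yeast, compound exposure, growth read-out; inhibition is taken relative to vehicle.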

[2] = NCI Yeast Anticancer Drug Screen. Data for the mec2-1 strain (AID 157); conditions: S. cerevisiae mec2-1 strain, stronger effect = higher value
Outline: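 Strain: mec2-1 (DNA repair/cell cycle alteration). Compound exposure, then growth measured; inhibition expressed relative to vehicle.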

[3] = NCI Yeast Anticancer Drug Screen. Data for the sgs1 mgt1 strain (AID 161);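 further: 0% = growth of cultures given vehicle only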; conditions: S. cerevisiae sgs1 mgt1 strain, stronger effect = higher value
Outline: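 Read-out: growth inhibition vs vehicle controls. Cells: mutant yeast strain deficient in DNA damage repair.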

[4] = NCI Yeast Anticancer Drug Screen. Data for the cln2 rad14 strain (AID 165);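 further: 0% = growth equal to vehicle treated cultures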; conditions: S. cerevisiae cln2 rad14 strain, stronger effect = higher value
Outline: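 Compounds are applied to the cln2 rad14 yeast strain, and growth is then compared with that of vehicle-treated cultures to give inhibition.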

[5] = NCI Yeast Anticancer Drug Screen. Data for the bub3 strain (AID 167); conditions: S. cerevisiae bub3 mutant strain, stronger effect = higher value
Outline: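 In this screen, a yeast mutant lacking normal mitotic checkpoint function is challenged with compound. Relative growth versus vehicle gives the inhibition value.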

[6] = NCI Yeast Anticancer Drug Screen. Data for the mlh1 rad18 strain (AID 175); conditions: S. cerevisiae mlh1 rad18 strain growth inhibition, stronger effect = higher value
Outline: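 Read-out is yeast growth inhibition, calculated against vehicle-only controls. The compound was applied to a strain engineered with DNA damage repair alterations.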

[7] = at 5.0 µM (retest, dose inferred, filed as 0.5)
[8] = at 50.0 µM (retest, dose inferred, filed as 5.0)

Structure (SMILES)	growth inhibition [1, 7] [%]	growth inhibition [1, 8]	growth inhibition ([1]; at 50.0 µM)	growth inhibition [2, 7] [%]	growth inhibition [2, 8]	growth inhibition ([2]; at 50.0 µM)	growth inhibition [3, 7] [%]	growth inhibition [3, 8]	growth inhibition ([3]; at 50.0 µM)	growth inhibition [4, 7] [%]	growth inhibition [4, 8]	growth inhibition ([4]; at 50.0 µM)	growth inhibition [5, 7] [%]	growth inhibition [5, 8]	growth inhibition ([5]; at 50.0 µM)	growth inhibition [6, 7] [%]	growth inhibition [6, 8]	growth inhibition ([6]; at 50.0 µM)
CCC(c1ccc(O)cc1)C(O)(CC)c1ccc(O)cc1 (stereo not given)	-6	-9%	46.4%	-10	-4%	28.9%	-3	35%	65.1%	-24	-1%	26.1%	-11	-11%	58.6%	-26	-8%	14.3%
O=C1C2=C(C(=O)c3cnccc31)C1C=CC2CC1 (stereo not given)	21	71% (active)	49.1%	17	69%	31.2%	25	78% (active)	10.2%	16	40%	15.8%	27	88% (active)	59.9%	40	94% (active)	90.8% (active)
COC(=O)C1=C(C(=O)OC)C2(C)OC1C(=O)C21CC1 (stereo not given)	15	85% (active)	88.3% (active)	18	94% (active)	84.6% (active)	23	94% (active)	86.8% (active)	6	70% (active)	76.2% (active)	20	91% (active)	93.6% (active)	18	94% (active)	94.5% (active)
CS(=O)(=O)c1cc(=O)c2ccccc2s1	6	99% (active)	97.2% (active)	23	99% (active)	96.6% (active)	21	99% (active)	97.5% (active)	10	99% (active)	84.7% (active)	-3	100% (active)	31.6%	17	99% (active)	97.8% (active)
Oc1ccc(-c2nnc(-c3ccc(Cl)cc3Cl)o2)cc1	6	80% (active)	54.6%	2	82% (active)	50.8%	0	85% (active)	54.2%	2	86% (active)	74.4% (active)	17	91% (active)	47.5%	-2	76% (active)	51.8%
COC(=O)c1c[nH]c2ccc(Br)cc12	-3	23%	30.9%	8	43%	28.8%	-1	19%	31.8%	-9	-20%	44%	7	22%	68.5%	23	40%	40.5%
CCSSC12CCCN1C(=O)C(C)N(C)C2=O (stereo not given)	1	79% (active)	77.6% (active)	9	81% (active)	16.4%	7	49%	11.6%	11	58%	-61.4%	0	53%	19.8%	1	84% (active)	4.5%
O=S1(=O)CC=C1c1ccccc1	8	78% (active)	96.3% (active)	8	92% (active)	96.5% (active)	7	89% (active)	94.8% (active)	5	61%	73.8% (active)	2	84% (active)	95.2% (active)	2	92% (active)	97.7% (active)
Oc1cc2c(cc1C(c1ccc(F)cc1)N1CCCCC1)OCO2 (stereo not given)	-1	76% (active)	63%	-5	73% (active)	64.4%	6	77% (active)	85.5% (active)	-4	39%	54.9%	-8	54%	84.4% (active)	-1	88% (active)	59.3%
Cc1ccc(C)c2c3c([nH]c12)-c1ccccc1CC3	1	3%	98.5% (active)	-3	2%	92.8% (active)	-4	10%	83.5% (active)	-1	7%	80% (active)	0	4%	96.7% (active)	6	9%	94.8% (active)
